Source: PubChem BioAssay (NCATS)
Where “and” joins values, the source holds several entries; their conditions need not be identical. Equal entries are not always repeated. Inconclusive results are not listed. A number with no mark means an inactive call. Calls of active or inactive are those of the source. The call rests on the fitted dose curve; in most records, active means well fitted inhibition curve with a large enough effect; inconclusive means small, poorly fitted or top-dose-only effect; inactive means flat fitted curve, though single readings scatter.

The molecules below were run on KB-3-1 (assay: Cytotoxic Profiling of Annotated Libraries Using Quantitative High-Throughput Screening (AID 1296008; further: nearly all actives have a fitted effect of over 60% in size)). Settings: Five cell lines viability, CellTiter-Glo ATP luminescence, 48-72 h; max response: active compounds read low.
Text: Cell-based phenotypic screening is a commonly used approach to discover biological pathways, novel drug targets, chemical probes and high-quality hit-to-lead molecules. Many hits identified from high-throughput screening campaign are ruled out through a series of follow-up potency, selectivity/specificity, and cytotoxicity assays. Prioritization of molecules with little or no cytotoxicity for a more in-depth downstream evaluation influence the future direction of projects, so cytotoxicity profiling of the screening libraries at early stage is essential for increasing the likelihood of candidate success. […] For the annotated library, we also examined the primary targets and mechanistic pathways regularly associated with cell death. To our knowledge, this is the first study to use high-throughput screening to profile large libraries for cytotoxicity assessment in both normal and cancer cell lines. In summary, the results generated here constitutes a valuable resource for the scientific community and provides insight on identifying cytotoxic compounds with particular mechanisms of action, and prioritizing compounds with suitable cytotoxicity profile for further evaluation.
A pintool (Kalypsys) was used to transfer 23 nL of compound solution to the 1536-well assay plates. After 48 or 72 hr incubation at 37 degree Celsius, 5% CO2 and 95% humidity, 2.5 uL of CellTiter-Glo (Promega) was dispensed into each well using a dispenser (Aspect Automation, St. Paul, MN) with solenoid valves (Lee Valves, Westbrook CT). Plates were left at room temperature for 10 min before imaging the ATP-coupled luminescence using a ViewLux microplate imager (PerkinElmer, Waltham, MA).
On the % scale 0 is the no-effect control and ±100 the full control effect.

SMILES | max response | outcome
c1ccc(CCNc2nc(-c3ccccc3)cs2)cc1 | -17.2% | –
O=C(O)COc1ccc(C(=O)c2cccs2)c(Cl)c1Cl | -1.65% and 4.87% | –
CN(CCCOc1ccc(Cc2ccccc2)cc1)CCC(=O)O | 7.31% | –
CC[C@H]1OC(=O)[C@H](C)C(=O)[C@H](C)[C@@H](O[C@@H]2O[C@H](C)C[C@H](N(C)C)[C@H]2O)[C@](C)(OC)C[C@@H](C)C(=O)[C@H](C)[C@H]2N(CCCCn3cnc(-c4cccnc4)c3)C(=O)O[C@]12C | 6.09% and 49.1% | –
Cc1cc(O)c2ccccc2c1O | 6.5% | –
CN1[C@@H]2CC[C@H]1CC(OC(c1ccccc1)c1ccccc1)C2 (stereo not given in full) | -4.67% and 6.16% and -6.04% | inactive
O=C(O)/C=C/C(O)c1ccc(Cl)cc1 (stereo not given) | -6.79% | –
COC(=O)[C@H]1[C@H]2C[C@@H]3c4[nH]c5cc(OC)ccc5c4CCN3C[C@H]2C[C@@H](OC(=O)/C=C/c2cc(OC)c(OC)c(OC)c2)[C@@H]1OC | -8.17% | inactive
C[C@H](O)[C@H](O)[C@H]1CNc2nc(N)[nH]c(=O)c2N1 | 14% | inactive
COc1cc(/C=C/C(=O)CC(=O)/C=C/c2ccc(O)c(OC)c2)ccc1O | 44.3% | –
c1ccc2sc(SSc3nc4ccccc4s3)nc2c1 | 18.6% | –
CC1(C)S[C@@H]2[C@H](NC(=O)[C@H](N)c3ccc(O)cc3)C(=O)N2[C@H]1C(=O)O | 11.9% and 8.22% | –
CC1(C)[C@@H](O[C@H]2O[C@H](C(=O)O)[C@@H](O)[C@H](O)[C@H]2O[C@@H]2O[C@H](C(=O)O)[C@@H](O)[C@H](O)[C@H]2O)CC[C@]2(C)[C@H]3C(=O)C=C4[C@@H]5C[C@@](C)(C(=O)O)CC[C@]5(C)CC[C@@]4(C)[C@]3(C)CC[C@@H]12 | 5.21% | inactive
C[S+](CC[C@H](N)C(=O)O)C[C@H]1O[C@@H](n2cnc3c(N)ncnc32)[C@H](O)[C@@H]1O (stereo not given in full) | 16.4% and -2.48% | –
O=c1[nH]c2ccccc2n1CCCN1CCN(C(c2ccccc2)c2ccccc2)CC1 | 18.6% | –
CCCCCCCCCCCC(=O)[O][Sn]([CH2]CCC)([CH2]CCC)[O]C(=O)CCCCCCCCCCC | -5.63% | –
Nc1ccc(O)c(C(=O)O)c1 | 2.58% | –

SMILES | max response | outcome
CN1CCN(c2cc3c(nn2)Oc2ccccc2N3C)CC1 | -19.4% | –
COc1cc(/C=C/C(=O)N2CCN(CC(=O)N3CCCC3)CC2)cc(OC)c1OC | 5.58% | inactive
CC(=O)O[C@H]1C[C@@]2(C)[C@@H](C[C@@H](O)[C@H]3[C@@]4(C)CC[C@@H](O)[C@@H](C)[C@@H]4CC[C@@]32C)/C1=C(\CCC=C(C)C)C(=O)O | -11.2% | inactive
CN1CC(=O)N/C1=N/C(=O)Nc1cccc(Cl)c1 | 1.15% and -4.39% | –
CCNc1nc2c(ncn2[C@H]2C[C@H](O)[C@@H](CO)O2)c(=O)[nH]1 | – | inactive
CC(N)C(=O)OC(C)(C)Cc1ccc(Cl)cc1 (stereo not given) | 3.19% | –
O=C(O)CC1CC(c2ccccc2)=NO1 (stereo not given) | – | inactive
Nc1nc2ccc([N+](=O)[O-])cc2s1 | -15.7% | –
CN(C)c1ccc(N=NS(=O)(=O)O)cc1 | -10.4% | –
Nc1cc(-c2ccncc2)c[nH]c1=O | 4.08% | –
CCCCCCCCCCCCCCCCCC(=O)O | -8.88% | –
CN(C)[C@@H]1C(=O)C(C(=O)NCN2CCCC2)=C(O)[C@@]2(O)C(=O)C3=C(O)c4c(O)cccc4[C@@](C)(O)C3C[C@@H]12 (stereo not given in full) | 3.68% and -3.42% | –
COc1ccc(-c2cc(=S)ss2)cc1 | 24% | –
CCCOC(=O)c1ccc(O)cc1 | -6.63% and -13.7% | –
C=CCN1C(=O)C(CC(C)C)NC1=S (stereo not given) | 11.7% and 6.26% | –
C/C(=N\O)c1ccc(OCC(=O)N2CCCCC2)cc1 | – | inactive
CC(C(=O)O)c1ccc(C(=O)c2ccccc2)s1 (stereo not given) | 0.65% | –
